Screening results deposited in PubChem BioAssay by several laboratories.
Hits are enriched below; roughly 27% of the tested compounds scored in any of these assays.
CYP2C19 act: cytochrome P450 2C19 (human) activation; P33261; recombinant CYP2C19, luciferin-H EGE luminescence; active compounds read high; 0 = fully inhibited enzyme, 1 = untreated enzyme; activation factor at 5 µM; 96,000 tested, under 10 active; AID 1025;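 active means activation factor of at least 2 at 5 µM in the primary screen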
CYP2C9 activ: CYP2C9 (human) activation; recombinant CYP2C9, luciferin-H conversion, luminescence; active compounds read high; factor 1 = untreated enzyme, 0 = blocked; AID 1024; actives 1.4% (n = 96,000); activation factor at 5 µM; P11712;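 active means activation factor of 2 or more for CYP2C9 at a 5 µM dose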
Target sequence (P11712 whole entry, looked up): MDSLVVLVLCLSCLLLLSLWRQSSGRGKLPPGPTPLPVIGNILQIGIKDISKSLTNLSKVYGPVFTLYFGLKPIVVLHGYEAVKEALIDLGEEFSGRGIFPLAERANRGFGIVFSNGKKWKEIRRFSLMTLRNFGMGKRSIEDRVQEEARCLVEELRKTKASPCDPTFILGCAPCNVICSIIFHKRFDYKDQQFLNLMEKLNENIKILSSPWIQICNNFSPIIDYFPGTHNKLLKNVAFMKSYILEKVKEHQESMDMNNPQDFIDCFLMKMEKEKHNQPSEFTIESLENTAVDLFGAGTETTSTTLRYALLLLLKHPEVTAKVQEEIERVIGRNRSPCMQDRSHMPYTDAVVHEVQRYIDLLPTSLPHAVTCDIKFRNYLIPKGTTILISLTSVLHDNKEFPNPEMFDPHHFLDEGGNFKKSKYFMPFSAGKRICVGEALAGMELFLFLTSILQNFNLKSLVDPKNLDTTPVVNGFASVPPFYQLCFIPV
sEH act: soluble epoxide hydrolase (human) activation; P34913; purified human sEH enzymatic activity, activator screen; activation, % at 2 µM; actives 0.04% (n = 91,000); AID 717; in the data active means activation above about 37%
CYP2C9 inhib: blocks human cytochrome P450 2C9; CYP2C9 Supersomes, luciferin-H conversion, luminescence; P11712; actives 20% (n = 96,000); inhibition, % at 5 µM; AID 777;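 active means blocking of liver enzyme CYP2C9 beyond about 50% at 5 µM, limit read from the data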
sEH inh: soluble epoxide hydrolase (human) inhibition | P34913 | recombinant human sEH enzymatic activity assay | inhibition, % at 2 µM | actives 0.34% (n = 91,000) | AID 707; in the data active means inhibition above about 80%
CYP2C19 inh: human CYP2C19 inhibition; P33261; CYP2C19 Supersomes, luciferin-H EGE luminescence, 30 min; inhibition, % at 5 µM; actives 21% (n = 96,000); AID 778;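 active means CYP2C19 inhibition above a set limit at 5 µM in the primary screen, cut at about 50% in these data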
Hits are given with their value; . = inactive; / = no result given.

SMILES	CYP2C19 act	CYP2C9 activ	sEH act	CYP2C9 inhib	sEH inh	CYP2C19 inh
Cc1cc2cc(CN(Cc3cccs3)C(c3nnnn3C(C)(C)C)C(C)C)c3nnnn3c2cc1C (stereo unspecified)	/	/	.	/	.	/
Cc1ccccc1OCc1nc2ccccc2c(=O)n1N	.	.	.	50	.	53
Cc1ccnc2nc(C(=O)OCC(=O)Nc3ccc4c(c3)OC(F)(F)O4)nn12	.	.	.	.	.	.
Cc1ccc(C(=O)Nc2cccc(C(=O)O)c2)cc1S(=O)(=O)N1CCCCC1	.	.	/	57	/	.
COc1ccc2c(c1)c(=O)c(Br)c(C)n2Cc1ccccc1	.	.	/	.	/	.
Cn1c(SCC(=O)N2CCOCC2)nnc1-c1cccc(NC(=O)c2ccccc2)c1	.	.	.	.	.	.
CCC(C)NC(=O)c1cc2cc3ccc(OC)cc3nc2s1 (stereo unspecified)	.	.	.	84	.	76
CSc1ccccc1NC(=O)CN(c1cccc(C)c1)S(C)(=O)=O	.	.	/	53	/	51
O=c1cc(Cn2ccnc2)c2cc3c(cc2o1)CCC3	.	.	.	.	.	100.4
CCNC(=O)CN(C1CCCCC1)S(=O)(=O)c1ccc(F)cc1	.	.	/	.	/	.
Cc1cccc(-n2ncc3c(NCc4cccs4)ncnc32)c1	.	.	.	51	.	.
COc1ccc(-c2cnc(SCC(=O)Nc3ccc4c(c3)OCO4)n2Cc2ccco2)cc1	.	.	.	100	.	96
CC(=O)c1c(C)[nH]c(C(=O)CSc2nnc(-c3ccccc3)o2)c1C	.	.	.	.	.	57.3
Cc1cc(C)n(C(=O)c2ccc(S(=O)(=O)NCC3CCCO3)cc2)n1 (stereo unspecified)	.	.	.	58	.	.
COc1ccc(N(CC(O)CN2CCCCC2)S(=O)(=O)c2ccc(C)cc2)cc1 (stereo unspecified)	.	.	.	.	.	.
O=C1CC(C(=O)NCc2ccccc2)C2(CCCC2)O1 (stereo unspecified)	.	.	.	.	.	.
CN1c2ccccc2C(O)=C(C(=O)Nc2ccccc2)S1(=O)=O	.	.	.	76	.	.
O=C(CCN1C(=O)c2ccccc2C1=O)NCc1ccco1	.	.	.	.	.	.
O=C(CSc1nnnn1C1CCCC1)NCc1ccccc1	.	.	.	.	.	.
CCOc1ccccc1N(CC(=O)OC)S(=O)(=O)c1ccccc1	.	.	.	71	.	51
COC(=O)CSc1ncc(OC)c(OC)n1	.	.	/	.	/	.
CCCCNS(=O)(=O)c1ccc(NS(=O)(=O)c2c(C)cc(C)cc2C)cc1	.	.	.	98.3	.	85.0
CN(CC(=O)O)S(=O)(=O)c1cccs1	.	.	/	.	/	.
Cc1ccccc1-n1ncc2c([N+](=O)[O-])cc([N+](=O)[O-])cc21	/	/	.	/	.	/
O=C(OCCCCN1C(=O)c2ccccc2C1=O)c1n[nH]c2ccccc12	.	.	.	86.3	.	83.7
SMILES	CYP2C19 act	CYP2C9 activ	sEH act	CYP2C9 inhib	sEH inh	CYP2C19 inh
O=C1CC(c2ccccc2)CC(O)=C1C=NCCN1CCN(C(=S)Nc2cccc(Cl)c2)CC1 (stereo unspecified)	.	.	.	.	.	72
COc1ccc(C(=O)NCc2cn3ccsc3n2)cc1OC	.	.	.	.	.	.
O=C1c2ccccc2C(Nc2ccc(Cl)cn2)N1c1cccnc1 (stereo unspecified)	.	.	/	.	/	85
O=C(CCCOc1ccccc1)Nc1nnc(C2CCCO2)s1 (stereo unspecified)	.	.	/	56	/	64
CCN1CCCC1CNC(=O)c1c(O)c2c([nH]c1=O)CCCC2 (stereo unspecified)	.	.	/	.	/	.
Brc1ccc2c(c1)OCCOCCOc1cc(Br)ccc1OCCOCCOCCO2	.	.	.	84.8	.	88.1
Cc1ccc(SCC2CNc3nc4ccccc4c(=O)n32)c(C)c1 (stereo unspecified)	.	.	.	.	.	.
Cn1c(NCc2ccccc2O)nc2ccccc21	.	.	/	.	/	64
COc1cccc(-c2ncc3ccccn23)c1	/	/	.	/	.	/
